TDP1 cell noCPT: qHTS for Inhibitors of human tyrosyl-DNA phosphodiesterase 1 (TDP1): qHTS in cells in absence of CPT. DT40 Tdp1-/- hTDP1 cells, no CPT, ATP luminescence, 48 h. AID 686978, 2013. Potency, µM (top dose mostly 46.2 µM), for inactives: at the highest dose activity change, negative = growth inhibition, hits mostly inhibitors. hit rate 15% among 420,000; also: potency is read from the fitted curve at half-maximal effect; nearly all actives have a fitted effect of over 55% in size
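Camptothecin absent (DMSO only). Human TDP1-complemented DT40 knockout cells, 400 cells/well, 37 °C for minimum 48 hr; ATP measured via CellTiter-Glo, 30 min dark incubation, luminescence.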
TDP1 cell CPT: DT40-hTDP1 cell growth loss with CPT; chicken DT40 Tdp1-/-;hTDP1 cells + 20 nM CPT, ATP luminescence, 48 h; Potency, µM (doses to about 46.2 µM), for the others: at the top dose activity change, negative = growth inhibition, actives largely listed as inhibitors; hit rate 12% among 420,000; AID 686979; also: potency is read from the fitted curve at half-maximal effect; nearly all actives have a fitted effect of over 55% in size
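Chicken DT40 Tdp1-/- cells complemented with human TDP1, 400 cells/well, exposed to compounds plus 20 nM camptothecin for at least 48 h at 37 C; viability read as ATP content by CellTiter-Glo luminescence.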
IL1B secr inh: blocks inflammasome-driven IL-1 beta release | THP-1 LPS/ATP IL-1B secretion, AlphaLISA, 16 h; active compounds read low | activity change, % at 57.5 µM | hit rate 4.7% among 360,000 | AID 743279; in the data active = activity change below about -50%; inconclusive = mostly about -30% to -49%
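Secreted IL-1B measured by AlphaLISA bead assay after 16 h compound exposure of THP-1 cells; compounds (final up to 57.5 uM) added 1 h before LPS (250 ng/mL) and ATP (1.25 mM) stimulation; lower signal means less secretion.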
HT1080-NT tox: kills 2HG-producing HT-1080-NT fibrosarcoma cells; HT-1080-NT fibrosarcoma viability, CellTiter-Glo ATP luminescence, 48 h; Potency, µM (doses to about 46.1 µM), without a hit: at the highest dose activity, negative = less viability, actives largely listed as cytotoxic; hit rate 1.6% among 360,000;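 also: NT is the 2HG producing partner of a matched IDH1 knockdown line; potency is read from the fitted curve at half-maximal effect; 0% = DMSO-treated cells and -100% = media-only wells without cells; nearly all actives have a fitted effect of over 55% in size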
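Toxicity toward the 2HG-producing NT line was scored as %Activity, normalised to DMSO and no-cell wells, from CellTiter-Glo luminescence after 48 hours' treatment.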
HT1080 IDH1KD tx: kills HT-1080 cells with IDH1 knockdown | Potency, µM (highest dose often 46.1 µM), inactives show top-dose activity, negative = toxicity, usual class: cytotoxic | HT-1080 IDH1 knockdown viability, ATP luminescence, 48 h | hit rate 2% among 360,000 | AID 686971;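 also: potency is read from the fitted curve at half-maximal effect; 0% = DMSO wells and -100% = cell-free medium wells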
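HT-1080-IDH1KD cells (IDH1 knocked down), 750/well in RPMI with 5% FBS, treated with compound 48 h at 37 degrees C. Viability by CellTiter-Glo luminescence, normalised to DMSO and no-cell wells; concentration-response curves classed.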
* marks the source's active call; other numbers are inactive results; ? = inconclusive; nt = not tested or not shown; [ ] = dose if it differs, or a comment. This is a sample that favours compounds with a hit; in the whole collection about 19% have one here. Unless noted, calls follow the shape of the dose curve; as a rule, active = well fitted curve in the direction sought with a large enough effect; inconclusive = small, poorly fitted or top-dose-only effect, or another doubt; inactive = no such curve, though single readings can be large; an effect the other way counts as inactive or inconclusive. Unless noted, % is scaled to controls: 0 for no effect and ±100 for the full control effect.

SMILES	TDP1 cell noCPT	TDP1 cell CPT	IL1B secr inh	HT1080-NT tox	HT1080 IDH1KD tx
O=C(NCC1CCCN1S(=O)(=O)c1cccs1)c1cccc(Cl)c1 (centres undefined)	?	-10%	-18	-17%	-18%
Cc1cc2c(cc1C)-n1nnnc1C(N(C)CCc1ccccc1)C(=O)N2 (centres undefined)	15µM*	23µM*	20	-1%	-7%
Cc1ccc(C(=O)Nc2cccc(C(F)(F)F)c2)cc1NC(=O)c1[nH]cnc1C(N)=O	?	8%	79	3%	0%
CCCc1nc2sc3c(SCC(=O)NCc4ccco4)ncnc3c2c2c1CCC2	18µM*	?	-6	-7%	-3%
O=C(NNc1ccc([N+](=O)[O-])cc1)Nc1ccccc1	?	1%	-5	-4%	-6%
CC(=O)c1c(C)[nH]c(C(=O)Nc2ccc3c(c2)OCCO3)c1C	-11%	-17%	?	?	7%
CCSc1nc2c(c(=O)[nH]c(=O)n2C)n1Cc1ccc(Cl)cc1	?	?	-4	-8%	-10%[9.24 µM]
COc1cccc(-c2nc(-c3ccc4c(c3)NC(=O)CO4)cs2)c1	5.2µM*	8.2µM*	?	-4%	-14%
Cc1ccc(C)c(S(=O)(=O)N2CCN(C(=O)CCNC(=O)c3ccc(Br)cc3)CC2)c1	21µM*	23µM*	-17	3%	1%
Cc1cc(C(=O)NC2CC(C)(C)Cc3c2cnn3-c2cccc(F)c2)nn1C (centres undefined)	?	?	-7	7%	0%
CC(C)(C)[C@H]1C=C(C(=O)NCc2ccccc2)O[C@@H](OCCCCO)C1	-17%	-22%	-16	0%	7%
COCCN(C(=O)Cc1cccs1)C(C(=O)NCc1ccc(OC)cc1)c1ccccc1 (centres undefined)	?	?	-11	-1%	0%
O=C(Nc1ccccc1)c1cc(C2CCCCN2S(=O)(=O)Cc2cccc(C(F)(F)F)c2)on1 (centres undefined)	?	21µM*	-28	2%	21%
COc1cc(CNCCc2ccccc2)ccc1OCC(N)=O	-2%	-17%	-7	6%	6%
O=C(Nc1cccc(NC(=O)c2ccccc2F)c1)c1ccccc1	?	?	-54*	-8%	-1%
COc1ccc2c(=O)cc(-c3ccccc3F)oc2c1	21µM*	?	-61*	-16%	-10%
CC(C)COC(=O)N1CCCCC1c1cc(C(=O)Nc2ccccc2)no1 (centres undefined)	?	18µM*	-25	-2%	-5%
CCOc1ccc(S(=O)(=O)N2CCOCC2)cc1NS(=O)(=O)c1ccc(OC)c([N+](=O)[O-])c1	-15%	-22%	22	6%	1%
Oc1c(C(c2ccccn2)N2CCC(Cc3ccccc3)CC2)cc(Cl)c2cccnc12 (centres undefined)	2.9µM*	4.1µM*	-106*	?	21µM*
CC(C)N(Cc1ccccc1)C(=O)CN1C(=O)NC2(CCCC2)C1=O	5%	-1%	1	5%[9.24 µM]	-13%
O=C(Nc1cccc(C(F)(F)F)c1)c1cc2nc(-c3ccc4c(c3)OCO4)cc(C(F)(F)F)n2n1	-4%	-4%	nt	nt	nt
Cc1ccc(-c2nn(CC(=O)NC3CCCCC3)c3c2cnc2ccc(F)cc23)cc1C	-11%	-12%	nt	nt	nt
COC(=O)c1ccccc1NC(=O)Cn1c(=O)n(Cc2ccc(C(=O)NCc3ccc4c(c3)OCO4)cc2)c(=O)c2ccccc21	-19%	-20%	nt	nt	nt
CN(Cc1cnn(C)c1)C(=O)C1CCC(=O)N(Cc2cccc(C(F)(F)F)c2)C1 (centres undefined)	-10%	3%	4	1%	6%
COc1cc(C2N=C(N)Nc3nc4ccccc4n32)ccc1OCCC(C)C (centres undefined)	18µM*	23µM*	nt	nt	nt
COc1ccc(/C=C2\CCC(C3CCCC3)C2=O)cc1Cn1cccn1 (centres undefined)	?	18µM*	-80*	-1%	-8%
